A short description of assay [1]: inhibitors of TNFa-induced NFkB p65 translocation, primary screen, imaging, HUVEC, MLSMR starter and 10KST1 sets (AID 438;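 active = inhibition above 20% together with a positive visual image hit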;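 also: compound added about 3h40 before a 20 min TNFalpha stimulation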;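 as to inhibition: signal is the nuclear over cytoplasmic p65 intensity ratio per well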). The conditions noted are these: HUVEC TNFa-induced p65 nuclear translocation; cell count: measured here: nuclei count (cytotoxicity indicator), at 2.08 µM; inhibition: at 2 µM, stronger effect = higher value, 0% TNFa-plus-vehicle, 100% no-TNFa wells.
Assay [2] in a line: reduction of polyQ htt aggregates in cells – imaging, exon1htt(103Q)mCFP cells, high-content imaging, primary screen (AID 483;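 active = visual image review flags a hit and inhibition of aggregation exceeds 20%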;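 also: compound exposure lasted 3 days before fixation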;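 as to nuclei count: percent of the per-plate median nuclei count of sample wells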). The note with it: exon1htt(103Q)mCFP cell line, aggregate imaging, at 2 µM; inhibition of aggregation: stronger effect = higher value; nuclei count: measured here: cell count, toxicity.
Assay [3] can be described thus: endothelial E-selectin expression blockers – imaging, HUVEC, immunofluorescence, MLSMR starter and 10KST1 sets, primary screen (AID 487;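 active = visually confirmed hit in the image check and inhibition above 20%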;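 as to inhibition: signal is fraction of cell area covered by stained E-selectin grains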;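 as to nuclei count: 100% = median nuclei count of all wells on the same plate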). The conditions noted are these: HUVEC TNFalpha-induced E-selectin immunofluorescence imaging, at 2 µM; inhibition: stronger effect = higher value; nuclei count: measured here: cell number, toxicity.
In assay [4] the target is Voltage-gated potassium channel subunit beta-2 (Rattus norvegicus) (UniProt P62483). Kind of assay: inhibitors of rat Kvbeta2 reductase activity – biochemical, NADPH fluorescence, primary screen (AID 622;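 active = fluorescence slope higher than the sample average by over 3 SD, cut at about -0.22 in these data, passing the limit was not always enough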;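 also: slope of raw intensity against log time taken from 70 to 1610 s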). The note with it: recombinant KvBeta, 4-cyanobenzaldehyde reduction, at 10 µM, stronger effect = higher value.
Assay [5] shares this target. Briefly: enhancers of rat Kvbeta2 NADPH turnover – biochemical, NADPH fluorescence, primary screen (AID 623;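 active = NADPH fluorescence slope more negative than the mean of all samples by about 3 SD, 99.7% confidence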;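 also: fluorescence intensity change per second fitted from 20 to 320 s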). The note with it: Recombinant KvBeta, NADPH fluorescence decrease slope, 10 min; at 10 µM; stronger effect = lower value.
Assay [6] concerns the target Alpha-2C adrenergic receptor (Homo sapiens) (UniProt P18825). Briefly: compounds altering alpha2C-coupled GIRK flux – cell-based, HEK293 alpha2C/GIRK1/2, thallium flux, primary screen (AID 624;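 active = fluorescence slope after compound addition differing from the mean of all screened samples at 99.7% confidence, in either direction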;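 also: slope of fluorescence ratio to pre-addition baseline per second over 15 to 24 s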). The conditions noted are these: thallium flux BTC fluorescence, at 10 µM, actives lie on both sides.
The nature of assay [7]: blockers of RIG-like receptor reporter activation – cell-based, Sendai virus stimulus, luciferase, 10K MLSCN set, TLR/RLR signaling modifier project, primary screen (AID 602276).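 Also: firefly luciferase from ISG56 promoter only with Renilla not read in this screen; 0% = Sendai virus plus DMSO and 100% = medium plus DMSO without virus.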 The note with it: HEK293 RL24 IRF3 luciferase reporter, at 10 µM, stronger effect = higher value.
Assay [8] is described as follows: TLR3 IRF3 reporter activation blockers – cell-based, poly I:C stimulus, luciferase, 10K MLSCN set, primary screen (AID 602277;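 active = inhibition of the reporter signal at or above 50%; inactive = inhibition below 50%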). The note with it: HEK293-TLR3 RL24 IRF3 luciferase reporter, at 10 µM, stronger effect = higher value.

Calls of active or inactive are those of the source.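 The calls were made as follows, unless noted: active = inhibition at or above 50% at 10 µM; inactive = inhibition below 50%.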

Sequence of Alpha-2C adrenergic receptor (Homo sapiens) (P18825 whole entry, looked up): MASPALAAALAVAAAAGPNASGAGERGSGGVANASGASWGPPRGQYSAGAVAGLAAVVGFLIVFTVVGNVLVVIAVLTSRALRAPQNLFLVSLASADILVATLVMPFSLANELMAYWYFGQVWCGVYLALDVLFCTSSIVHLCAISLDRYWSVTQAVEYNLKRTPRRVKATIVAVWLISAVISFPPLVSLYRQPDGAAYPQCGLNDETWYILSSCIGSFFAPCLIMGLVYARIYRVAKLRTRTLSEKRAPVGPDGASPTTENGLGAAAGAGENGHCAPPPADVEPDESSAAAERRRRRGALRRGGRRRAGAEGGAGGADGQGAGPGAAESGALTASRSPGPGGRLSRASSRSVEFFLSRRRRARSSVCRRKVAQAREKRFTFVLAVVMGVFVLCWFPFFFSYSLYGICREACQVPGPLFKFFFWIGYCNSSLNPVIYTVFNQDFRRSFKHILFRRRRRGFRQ
Sequence of Voltage-gated potassium channel subunit beta-2 (Rattus norvegicus) (P62483 whole entry, looked up): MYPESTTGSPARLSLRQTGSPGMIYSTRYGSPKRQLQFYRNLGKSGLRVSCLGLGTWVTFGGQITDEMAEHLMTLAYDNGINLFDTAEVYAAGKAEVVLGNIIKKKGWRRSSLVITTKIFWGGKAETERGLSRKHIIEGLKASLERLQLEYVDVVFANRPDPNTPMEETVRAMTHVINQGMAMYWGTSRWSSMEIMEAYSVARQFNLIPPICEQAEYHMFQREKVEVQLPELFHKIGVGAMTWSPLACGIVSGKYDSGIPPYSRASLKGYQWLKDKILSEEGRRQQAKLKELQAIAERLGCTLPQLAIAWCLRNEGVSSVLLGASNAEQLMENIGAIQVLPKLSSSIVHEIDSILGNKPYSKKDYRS

As for `O=C1C2C3C=CC(C3)C2C(=O)N1c1cccc(N2C(=O)C3C4C=CC(C4)C3C2=O)n1` (configuration not stated), the cell count in assay [1] came to 227. Moreover, the inhibition in assay [1] is 8.4% (inactive); in assay [3] it was -160% (inactive); in assay [7], 3.37% (inactive); in assay [8], 21.6% (inactive). The inhibition of aggregation in assay [2] is -5.5% (inactive). For the same molecule, the figures for the nuclei count in assay [2] and in assay [3] were 109% and 137%, respectively. For the same molecule, the fluorescence slope in assay [4] was -0.549 (inactive). In addition, the NADPH fluorescence slope in assay [5] was -1.2e-05 (inactive). Further, the slope in assay [6] was 0.00682 (inactive).
Consider `Cc1cc(C)c2[nH]c(=O)c(C(c3nnnn3Cc3ccc4c(c3)OCO4)N3CCC(C)CC3)cc2c1` (configuration not stated), for which the cell count in assay [1] amounted to 716. Moreover, the inhibition in assay [1] is -1.6% (inactive); in assay [3] it was 70% (inactive); in assay [7] it was -4.82% (inactive); in assay [8], 18.2% (inactive). For the same molecule, the inhibition of aggregation in assay [2] was 2.1% (inactive). Moreover, the nuclei count was found to be 98.1% in assay [2] and 73.2% in assay [3]. In assay [4], the fluorescence slope is -0.428 (inactive). In addition, the NADPH fluorescence slope in assay [5] was 6.4e-06 (inactive). Moreover, the slope in assay [6] was 0.0051 (inactive).
Take `COc1ccc(N2CCN(CCCNC(=O)C3CCCN(S(=O)(=O)c4cnc[nH]4)C3)CC2)cc1` (configuration not stated): the cell count in assay [1] was determined as 604. In addition, the inhibition in assay [1] is 33.9% (active); in assay [3] it was -87.7% (inactive); in assay [7] it was -10.4% (inactive); in assay [8] it was 17.4% (inactive). Further, in assay [2], the inhibition of aggregation is -29.9% (inactive). For the same molecule, the nuclei count in assay [2] amounted to 89.3%; in assay [3], 122%. Moreover, the fluorescence slope in assay [4] was -0.537 (inactive). In addition, the NADPH fluorescence slope in assay [5] is -5.9e-06 (inactive). For the same molecule, the slope in assay [6] is 0.0058 (inactive).
As for `CC(=O)N(CCN(C(C)=O)c1ccccc1)c1ccccc1`, the cell count in assay [1] was found to be 448. In addition, the inhibition in assay [1] is -1.1% (inactive); in assay [3], 12.5% (inactive); in assay [7], 13.8% (inactive); in assay [8], 17.2% (inactive). In assay [2], the inhibition of aggregation was 4% (inactive). The nuclei count stood at 80.2% in assay [2] and 88.5% in assay [3]. Also, the fluorescence slope in assay [4] is -0.454 (inactive). The NADPH fluorescence slope in assay [5] was 7e-05 (inactive). For the same molecule, in assay [6], the slope was 0.00518 (inactive).
On to `C=CC(O)(C#CCN(CC)CC)c1ccccc1` (configuration not stated), for which the cell count in assay [1] was determined as 740. Also, the inhibition in assay [1] was -36% (inactive); in assay [3], -53.6% (inactive); in assay [7] it was 4.67% (inactive); in assay [8], 11.4% (inactive). Also, the inhibition of aggregation in assay [2] was -18.5% (inactive). Moreover, the nuclei count in assay [2] stood at 107%; in assay [3], 110%. For the same molecule, in assay [4], the fluorescence slope is -0.596 (inactive). Also, in assay [5], the NADPH fluorescence slope is -5e-05 (inactive). Moreover, in assay [6], the slope was 0.0061 (inactive).
On to `O=C(COC(=O)c1ccccc1O)Nc1ccc(OC(F)F)cc1`, for which the cell count in assay [1] came to 674. In addition, the inhibition was 5.1% (inactive) in assay [1], -64.8% (inactive) in assay [3], -13.8% (inactive) in assay [7] and -42.2% (inactive) in assay [8]. For the same molecule, the inhibition of aggregation in assay [2] is -8.4% (inactive). For the same molecule, the nuclei count in assay [2] came out at 103%; in assay [3] it was 136%. The fluorescence slope in assay [4] was -0.543 (inactive). Besides, the NADPH fluorescence slope in assay [5] is 7.7e-06 (inactive). In assay [6], the slope was 0.00583 (inactive).
For `COc1ccc(NC(=O)CCc2nc(-c3ccccc3F)no2)cc1`, the cell count in assay [1] came out at 729. Further, the inhibition was -1.7% (inactive) in assay [1], -8.4% (inactive) in assay [3], 4.66% (inactive) in assay [7] and 10.4% (inactive) in assay [8]. Further, the inhibition of aggregation in assay [2] was 30% (active). The nuclei count stood at 94.6% in assay [2] and 115% in assay [3]. In assay [4], the fluorescence slope was -0.47 (inactive). The NADPH fluorescence slope in assay [5] is -2.2e-05 (inactive). For the same molecule, the slope in assay [6] was 0.00593 (inactive).
Turning to `COc1cccc(C2C3=C(N=C4SCC(=O)N42)c2ccccc2CC3)c1OC` (configuration not stated), the cell count in assay [1] is 680. The inhibition in assay [1] was 1.6% (inactive); in assay [3] it was -15.3% (inactive); in assay [7], -0.493% (inactive); in assay [8] it was 29.3% (inactive). In addition, the inhibition of aggregation in assay [2] was -10.8% (inactive). Besides, the nuclei count in assay [2] came out at 107%; in assay [3] it was 98.5%. In addition, in assay [4], the fluorescence slope is -0.442 (inactive). In addition, the NADPH fluorescence slope in assay [5] was 4.1e-05 (inactive). Also, the slope in assay [6] was 0.00306 (inactive).
In the case of `Cn1c(=O)cc(OCC(=O)NCCCN2CCN(c3cccc(Cl)c3)CC2)c2ccccc21`, the cell count in assay [1] is 583. Moreover, the inhibition is 8% (inactive) in assay [1], -83.7% (inactive) in assay [3], 25% (inactive) in assay [7] and 31.3% (inactive) in assay [8]. In assay [2], the inhibition of aggregation was -42.4% (inactive). Moreover, the nuclei count in assay [2] amounted to 98.2%; in assay [3], 128%. Besides, the fluorescence slope in assay [4] was -0.514 (inactive). Further, in assay [5], the NADPH fluorescence slope was -1.4e-05 (inactive). Moreover, the slope in assay [6] is 0.00636 (inactive).
Consider `CCOc1ccc(CNC(=O)C2CCCN(S(C)(=O)=O)C2)cc1OC` (configuration not stated), for which the cell count in assay [1] was determined as 664. For the same molecule, the inhibition in assay [1] is -7.1% (inactive); in assay [3], -95.3% (inactive); in assay [7], 9.09% (inactive); in assay [8] it was 12% (inactive). Further, the inhibition of aggregation in assay [2] was 11.9% (inactive). Moreover, the nuclei count in assay [2] was determined as 84%; in assay [3], 136%. Besides, in assay [4], the fluorescence slope was -0.356 (inactive). Also, in assay [5], the NADPH fluorescence slope is -1.3e-05 (inactive). Also, the slope in assay [6] is 0.00564 (inactive).
In the case of `Cc1nn(-c2ccccc2)c2sc(C(=O)N3CCOCC3)cc12`, in assay [1], the cell count came out at 536. For the same molecule, the inhibition in assay [1] is -4.4% (inactive); in assay [3] it was -11.9% (inactive); in assay [7], -21.4% (inactive); in assay [8], -21.6% (inactive). For the same molecule, the inhibition of aggregation in assay [2] is -1.9% (inactive). The nuclei count in assay [2] was 115%; in assay [3] it was 118%. Also, in assay [4], the fluorescence slope is -0.398 (inactive). In assay [5], the NADPH fluorescence slope is 1.4e-05 (inactive). Further, the slope in assay [6] was 0.00676 (inactive).
`CCCC(=O)Nc1nc2ccc(S(N)(=O)=O)cc2s1`: the cell count in assay [1] amounted to 718. The inhibition in assay [1] is -1.8% (inactive); in assay [3] it was -9.7% (inactive); in assay [7] it was -18.7% (inactive); in assay [8], -57.7% (inactive). In assay [2], the inhibition of aggregation was -16.5% (inactive). Also, the figures for the nuclei count in assay [2] and in assay [3] were 102% and 100%, respectively. In assay [4], the fluorescence slope is -0.406 (inactive). Moreover, the NADPH fluorescence slope in assay [5] was 5.8e-05 (inactive). Also, the slope in assay [6] was 0.00596 (inactive).
